From PubChem
IEC-6 cytotox: kills IEC-6 intestinal cells in KLF5 counter-screen | IEC-6 cytotoxicity, luminescence viability | inhibition, % at 5 µM | 290,000 tested, 0.78% active | AID 1825; in the data active means inhibition above about 22%
KLF5 inh: kruppel-like factor 5 inhibition; DLD-1 KLF5 promoter-luciferase reporter, luminescence; inhibition, % at 5 µM; 290,000 tested, 0.23% active; AID 1700;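 active means inhibition above a per-plate limit of that plate's mean compound inhibition plus 3 SD, cut at about 60% in these data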;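 further: higher means less KLF5 promoter-driven luciferase light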
CSC inhib: cancer stem cell inhibition | cancer stem cell-like cells viability, luminescence | inhibition, % at 7.5 µM | 300,000 tested, 1.1% active | AID 2717; in the data active means inhibition above about 75%; inconclusive means no clear call, values can overlap the other calls; tested in HMLE shEcad cells
aSyn UTR inh: 5' untranslated region of α-synuclein, MLPCN primary screen; 300,000 tested, 0.82% active; alpha-synuclein 5'UTR reporter, inhibitor activity; inhibition, % (tested at 7.5 µM); AID 1813; in the data active means inhibition above about 60%; inconclusive means no clear call, values can overlap the other calls;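 further: H4 neuroglioblastoma cells stably carrying SNCA 5'UTR luciferase fusion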
SKKanGAS inh: inhibitors of SKKanGAS S. pyogenes growth in kanamycin (SK-promoter or general growth effect); BacTiter-Glo, 6 h; inhibition, % at 7.5 µM; 300,000 tested, 1.3% active; AID 1662;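 active means mean replicate score, as percent of positive control median, at least 50; inconclusive means mean below 50 but one replicate at or above 50; inactive means mean and every replicate below 50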;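 further: strain carries kanamycin resistance gene driven by streptokinase promoter and grows in 40 µg/ml kanamycin; loss of luminescence reflects streptokinase promoter inhibition or plain growth inhibition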
Large screens that a line does not name were inactive. The list is not random: actives were taken first. Their share in the collection is about 3%.

COc1ccccc1C(=O)Nc1c[nH]c(=O)[nH]c1=O	none (no result: CSC inhib)
O=C(CN1C(=O)S/C(=C\C=C\c2ccccc2)C1=O)Nc1ccc(O)cc1	CSC inhib 79
COc1ccccc1NC(=O)C1CCN(S(C)(=O)=O)CC1	none
Clc1cccc(/C(Cc2nc3ccccc3[nH]2)=N\Nc2ccccc2)c1	SKKanGAS inh 93
CC(C)c1ccccc1NC(=O)COC(=O)CCN1C(=O)/C(=C\C=C\c2ccccc2)SC1=S	aSyn UTR inh 73
Cc1ccc(C(=O)NC(=S)NNC(=O)COc2ccc([N+](=O)[O-])cc2)cc1	SKKanGAS inh 82
CCC(C(=O)NCCc1ccccc1OC)n1nc(C)c2c(C)n(-c3ccccc3)nc2c1=O (stereo not given)	none
Cc1ccn2c(Nc3ccccc3C)c(-c3ccccn3)nc2c1	SKKanGAS inh 96
N#C/C(=C\c1ccccc1)C(=O)NNS(=O)(=O)c1ccc(Br)cc1	none (no result: IEC-6 cytotox, KLF5 inh, aSyn UTR inh, SKKanGAS inh)
C=CCn1c(COc2ccccc2)nnc1SC(C)C(=O)N/N=C/c1cc(Cl)ccc1O (stereo not given)	SKKanGAS inh 105 (no result: aSyn UTR inh)
O=C(Nc1nc2ccccc2[nH]1)c1ccc(Cl)cc1	aSyn UTR inh 66
CC(C)(C)N1C(=O)c2ccc(C(=O)Nc3cc(C(=O)O)cc(C(=O)O)c3)cc2C1=O	none
COc1ccc(S(=O)(=O)N2CCN=C2SCc2cccc(C)c2)cc1	SKKanGAS inh inconclusive
Cc1ccc(C(=O)CC(=O)c2ccccc2)cc1	SKKanGAS inh 53
Cc1cc(/C=c2/sc3nc4ccccc4n3c2=O)c(C)n1-c1ccccn1	aSyn UTR inh 88
O=C(Nc1nnc(-c2ccncc2)o1)c1ccc2ccccc2c1	SKKanGAS inh 78
COc1ccc(NS(=O)(=O)c2ccc3c(c2)CCN3C(=O)CCC(=O)O)cc1OC	none
CCCCNC(=O)c1ccc(Cn2c(=S)[nH]c3c([nH]c4ccc(OC)cc43)c2=O)cc1	CSC inhib 140, aSyn UTR inh 105
Cc1ccc(NC(=O)CN(C)CC(=O)Nc2sc3c(c2C(N)=O)CCC3)cc1	none
Cc1oc2c(c1C(=O)c1ccc(Cl)cc1)C(=O)C(=O)c1ccccc1-2	SKKanGAS inh 75 (no result: CSC inhib)
O=C(N/N=C/c1c(O)n(-c2ccccc2Cl)c(=O)c2ccccc12)c1cccnc1	SKKanGAS inh 71 (no result: CSC inhib)
CCOC(=O)c1c(-c2ccc(-c3ccccc3)cc2)csc1NC(=O)CNCCN(C)C	CSC inhib 99, aSyn UTR inh 101, SKKanGAS inh 112
COc1ccc(/C=C2\SC(=O)N(CCCC(=O)Nc3ccc(C(=O)O)cc3)C2=O)cc1OC	aSyn UTR inh 73
COC(=O)[C@@H]1C[C@@]2(O)[C@@H](O)[C@@H](O)[C@@H](O)C[C@H]2N1Cc1cc(OC)cc(OC)c1	none (no result: IEC-6 cytotox, KLF5 inh)
CC(=O)c1ccc(C(=O)Nc2nnc(-c3ccc(Cl)cc3)o2)cc1	SKKanGAS inh 91 (no result: IEC-6 cytotox, KLF5 inh)
CCOC(=O)c1c(-c2ccc(F)cc2)csc1NC(=O)CCN1CCOCC1	none
Cc1ccc(CN2CCN(Cc3cnc(N4CCOCC4)s3)CC2CCO)cc1 (stereo not given)	none
Cc1ccc(CS(=O)(=O)CC(C)(O)c2ccc(Cl)cc2)cc1 (stereo not given)	none
COc1ccc(NC(=O)CSC(C)c2nc3ccccc3c(=O)[nH]2)cc1 (stereo not given)	none
COc1ccc(C(=O)NC(=S)NNC(=O)COc2ccccc2)cc1	SKKanGAS inh 88
CCN(CC)c1nc(C(F)(F)F)nc2c1nnn2Cc1ccccc1	SKKanGAS inh 58
CCOC(=O)C1CCN(C2=C(NS(=O)(=O)c3ccc(Cl)cc3)C(=O)c3ccccc3C2=O)CC1	SKKanGAS inh 52
Cc1cc(N2CCN(C)CC2)nc2ccc(NC(=S)NCCC(C)C)cc12	CSC inhib 83
Cc1ccc(NC(=S)NC(=O)C2CCCC2)c(Br)c1	none (no result: IEC-6 cytotox, KLF5 inh, aSyn UTR inh, SKKanGAS inh)
Cc1cc2oc(=O)cc(CN3CCCCC3C)c2cc1Cl (stereo not given)	none
O=C(O)c1ccc2c(c1)C(=O)N(N1C(=O)c3ccccc3C1=O)C2=O	none
CCOC(=O)CSc1cc(CSc2ccccc2)nc(-c2ccccc2)n1	none
CCOc1ccc(CCNC(=O)Cn2cccc2C(=O)c2ccccc2C)cc1OCC	none
C=CCOc1cccc(/C=C2\C(=O)N(Cc3ccc(C)cc3)C(C)=C2C(=O)OC)c1	CSC inhib 85
O=C(COC(=O)CNC(=O)c1ccc(Cl)c([N+](=O)[O-])c1)NC(=O)CN1CCCC1=O	none (no result: IEC-6 cytotox, KLF5 inh)
CCCCCCSc1ccc(-c2nc3ccc(C)cn3c2NCc2ccccc2)cc1	none (no result: IEC-6 cytotox, KLF5 inh)
COC(=O)c1onc(-c2c(Cl)cccc2Cl)c1C(=O)OC	none
C(=N\Nc1nc2ccccc2s1)/c1ccc2c(c1)OCO2	none (no result: CSC inhib)
O=[N+]([O-])c1ccc(/C=N/Nc2nc(N3CCCCCC3)nc(N3CCCCCC3)n2)o1	SKKanGAS inh 75
O=C(Nc1ccc(Nc2ccccc2)cc1)Nc1ccccc1Cl	CSC inhib 100
CC(OC(=O)CN1C(=O)c2ccccc2C1=O)C(=O)NC1CCCCC1 (stereo not given)	none (no result: CSC inhib)
Cc1ncc(CO)c(/C=N/NC(=S)Nc2ccc(Cl)c(Cl)c2)c1O	SKKanGAS inh 66
O=C(Nc1ccc(N2CCCC(O)C2)cc1)c1snc2c(=O)[nH]cnc12 (stereo not given)	none
O=C(Nc1cccc(Cl)c1)Nc1cccc(Cl)c1	none
O=c1[nH]c(/C=C/c2cccc3ccccc23)nc2ccccc12	none
COc1ccc(OC)c(S(=O)(=O)NC(N)=NCCc2ccccc2OC)c1	none (no result: CSC inhib)
O=C(Cn1cnc2ccccc21)N1CCN(S(=O)(=O)c2ccccc2)CC1	none
Cc1cc(C)cc(NC(=O)/C=C/c2ccc([N+](=O)[O-])s2)c1	none
COc1ccccc1C(=O)N/N=C(\C)c1ccc(NC(=O)Cc2ccccc2)cc1	none
Cc1ccc(C2(c3noc(CN4CCC(c5ccncc5)CC4)n3)CCCC2)cc1	CSC inhib 92
COc1ccc(C(=O)CSc2[nH]c(=O)cc(C(F)(F)F)c2C#N)cc1	SKKanGAS inh 66
CCOc1ccccc1N(CC(=O)NC1CCCC1)C(=O)CNC(=O)c1cccs1	none
c1ccc(CNc2c(-c3cccc(SC4CCCCC4)c3)nc3ccccn23)cc1	CSC inhib 102 (no result: IEC-6 cytotox, KLF5 inh, aSyn UTR inh, SKKanGAS inh)
Cc1cc(C(=O)NNc2ccc(F)cc2)no1	CSC inhib 96
CN(C)S(=O)(=O)c1cccc(NC(=O)CSc2cccc3cccnc23)c1	CSC inhib 84
O=C(Nc1ccc([N+](=O)[O-])cc1)Nc1nc(-c2ccc(Cl)s2)cs1	CSC inhib 97, aSyn UTR inh 92, SKKanGAS inh 79
CC(C)CN1CCC(=O)N([C@H](COc2ccccc2)c2ccccc2)CC1	none
Cc1nn(CC(=O)Nc2ccc(N3CCOCC3)cc2)c(C)c1Cl	none
CCOc1ccc(NC(=O)CN(C)C(=O)CCCOc2ccc(Cl)c(C)c2)cc1OCC	none (no result: CSC inhib)
COc1ccc(-c2csc(N(CC3CCCO3)C(=O)c3cccs3)n2)cc1 (stereo not given)	none
O=c1c(C(c2ccccc2)c2c(O)sc3ccccc3c2=O)c(O)sc2ccccc12	CSC inhib 88, SKKanGAS inh 97
Cc1ccc(-c2csc(N3C(=N)SCC3=O)n2)cc1	none
COC(C(=O)Nc1ccnn1C1CCN(Cc2ccc(C)s2)CC1)c1ccccc1 (stereo not given)	none
COc1ccc(CNC(=O)CN2C(=O)CSc3ccc(S(=O)(=O)N4CCOCC4)cc32)c(OC)c1	none
